Measurements: PubChem BioAssay AID1159580 (chemical genetic matrix, 2015)
The whole screen tested about 5,500 compounds, of which about 2,000 (36%) were called active. Inconclusive results (about 18%) are left out. Cut-off read from the data, not from the text of the source: active = normalized growth mostly below about 0.91 (no sharp cut-off); inconclusive = no clear call, values can overlap the other calls; inactive = mostly above about 0.92. The list shows a part of the results.

Assay: chemical genetic growth profiling, strain panel (AID 1159580);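 note: tested at 20 µM; growth read once vehicle control cultures reached saturation at 30 °C; 1 = growth at the plate median or of vehicle wells; lower values mean less growth of the strain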
Conditions: growth OD

Measured: normalized growth

CCC(=O)O[C@H]1CCC2C3CCC4=CC(=O)CC[C@]4(C)C3CC[C@@]21C (some centres not stated)
inactive: S. cerevisiae deletion strains, locus YJR066W, strain TOR1, stronger effect = lower value 0.884 | S. cerevisiae deletion strains, locus YKL009W, strain mrt4, stronger effect = lower value 0.974 | S. cerevisiae deletion strains, locus YKL068W, stronger effect = lower value 0.972 | S. cerevisiae deletion strains, locus YKR026C, strain gcn3, stronger effect = lower value 0.96 | S. cerevisiae deletion strains, locus YKR091W, strain srl3, stronger effect = lower value 0.948 | S. cerevisiae deletion strains, locus YLL001W, strain dnm1, stronger effect = lower value 0.989 | S. cerevisiae deletion strains, locus YLL026W, stronger effect = lower value 0.971 | S. cerevisiae deletion strains, locus YLL041C, strain sdh2, stronger effect = lower value 0.957 | S. cerevisiae deletion strains, locus YLR027C, strain aat2, stronger effect = lower value 0.93 | S. cerevisiae deletion strains, locus YLR058C, strain SHM2, stronger effect = lower value 0.956 | S. cerevisiae deletion strains, locus YLR102C, strain apc9, stronger effect = lower value 0.99 | S. cerevisiae deletion strains, locus YLR113W, strain HOG1, stronger effect = lower value 0.941 | S. cerevisiae deletion strains, locus YLR221C, strain rsa3, stronger effect = lower value 0.925 | S. cerevisiae deletion strains, locus YLR262C, strain YPT6, stronger effect = lower value 0.633 | S. cerevisiae deletion strains, locus YLR268W, strain sec22, stronger effect = lower value 0.934 | S. cerevisiae deletion strains, locus YLR357W, strain rsc2, stronger effect = lower value 0.944 | S. cerevisiae deletion strains, locus YLR370C, strain arc18, stronger effect = lower value 0.955 | S. cerevisiae deletion strains, locus YLR384C, strain iki3, stronger effect = lower value 0.969 | S. cerevisiae deletion strains, locus YML016C, strain PPZ1, stronger effect = lower value 0.982 | S. cerevisiae deletion strains, locus YML120C, strain ndi1, stronger effect = lower value 0.952 | S. cerevisiae deletion strains, locus YML124C, strain tub3, stronger effect = lower value 0.972 | S. cerevisiae deletion strains, locus YMR058W, strain fet3, stronger effect = lower value 0.916 | S. cerevisiae deletion strains, locus YMR078C, strain ctf18, stronger effect = lower value 0.978 | S. cerevisiae deletion strains, locus YMR125W, strain sto1, stronger effect = lower value 0.913 | S. cerevisiae deletion strains, locus YMR129W, stronger effect = lower value 0.942 | S. cerevisiae deletion strains, locus YMR231W, strain pep5, stronger effect = lower value 0.957 | S. cerevisiae deletion strains, locus YMR263W, strain SAP30, stronger effect = lower value 0.963 | S. cerevisiae deletion strains, locus YMR307W, strain GAS1, stronger effect = lower value 0.917 | S. cerevisiae deletion strains, locus YNL067W, strain RPL9B, stronger effect = lower value 0.985 | S. cerevisiae deletion strains, locus YNL183C, strain NPR1, stronger effect = lower value 0.89 | S. cerevisiae deletion strains, locus YNL250W, strain rad50, stronger effect = lower value 1 | S. cerevisiae deletion strains, locus YNL271C, strain bni1, stronger effect = lower value 0.963 | S. cerevisiae deletion strains, locus YNL298W, strain CLA4, stronger effect = lower value 0.949 | S. cerevisiae deletion strains, locus YNL322C, strain KRE1 (second series), stronger effect = lower value 0.952 | S. cerevisiae deletion strains, locus YNL322C, strain KRE1, stronger effect = lower value 0.958 | S. cerevisiae deletion strains, locus YNR049C, strain mso1, stronger effect = lower value 0.932 | S. cerevisiae deletion strains, locus YNR052C, strain pop2, stronger effect = lower value 0.924 | S. cerevisiae deletion strains, locus YOL006C, strain TOP1, stronger effect = lower value 0.74 | S. cerevisiae deletion strains, locus YOL012C, strain htz1 0.608 | S. cerevisiae deletion strains, locus YOL147C, strain pex11, stronger effect = lower value 0.967 | S. cerevisiae deletion strains, locus YOR001W, strain rrp6, stronger effect = lower value 0.971 | S. cerevisiae deletion strains, locus YOR061W, strain CKA2, stronger effect = lower value 0.971 | S. cerevisiae deletion strains, locus YOR069W, strain VPS5, stronger effect = lower value 0.976 | S. cerevisiae deletion strains, locus YOR070C, strain gyp1, stronger effect = lower value 0.944 | S. cerevisiae deletion strains, locus YOR080W, strain dia2, stronger effect = lower value 0.941 | S. cerevisiae deletion strains, locus YOR136W, strain idh2, stronger effect = lower value 0.965 | S. cerevisiae deletion strains, locus YOR144C, strain elg1, stronger effect = lower value 0.968 | S. cerevisiae deletion strains, locus YOR231W, strain MKK1, stronger effect = lower value 0.988 | S. cerevisiae deletion strains, locus YOR265W, strain rbl2, stronger effect = lower value 0.946 | S. cerevisiae deletion strains, locus YOR290C, strain snf2, stronger effect = lower value 0.892 | S. cerevisiae deletion strains, locus YOR316C, strain cot1, stronger effect = lower value 0.987 | S. cerevisiae deletion strains, locus YPL055C, strain LGE1, stronger effect = lower value 0.794 | S. cerevisiae deletion strains, locus YPL106C, strain sse1, stronger effect = lower value 0.906 | S. cerevisiae deletion strains, locus YPL240C, strain hsp82, stronger effect = lower value 0.978 | S. cerevisiae deletion strains, locus YPL256C, strain CLN2, stronger effect = lower value 0.982 | S. cerevisiae deletion strains, locus YPR119W, strain clb2, stronger effect = lower value 0.981 | S. cerevisiae deletion strains, locus YPR141C, strain kar3, stronger effect = lower value 0.976 | S. cerevisiae deletion strains, locus YPR163C, strain tif3, stronger effect = lower value 0.933 | S. cerevisiae deletion strains, locus YPR167C, strain met16, stronger effect = lower value 0.971 | S. cerevisiae deletion strains, strain wtn01, stronger effect = lower value 0.924 | S. cerevisiae strains, strain wild type, stronger effect = lower value 0.944
active: S. cerevisiae deletion strains, locus YKL085W, strain MDH1 (second series), stronger effect = lower value 0.901 | S. cerevisiae deletion strains, locus YKL085W, strain MDH1, stronger effect = lower value 0.901 | S. cerevisiae deletion strains, locus YKL160W, strain elf1, stronger effect = lower value 0.882 | S. cerevisiae deletion strains, locus YKR001C, strain vps1, stronger effect = lower value 0.861 | S. cerevisiae deletion strains, locus YLR039C, strain RIC1, stronger effect = lower value 0.653 | S. cerevisiae deletion strains, locus YLR258W, strain gsy2, stronger effect = lower value 0.899 | S. cerevisiae deletion strains, locus YLR262C, strain YPT6 (second series), stronger effect = lower value 0.671 | S. cerevisiae deletion strains, locus YLR320W, strain mms22, stronger effect = lower value 0.83 | S. cerevisiae deletion strains, locus YLR330W, strain CHS5, stronger effect = lower value 0.821 | S. cerevisiae deletion strains, locus YLR342W, strain FKS1 (second series), stronger effect = lower value 0.745 | S. cerevisiae deletion strains, locus YLR342W, strain FKS1, stronger effect = lower value 0.779 | S. cerevisiae deletion strains, locus YLR371W, strain rom2, stronger effect = lower value 0.783 | S. cerevisiae deletion strains, locus YLR418C, strain cdc73, stronger effect = lower value 0.672 | S. cerevisiae deletion strains, locus YML032C, strain rad52, stronger effect = lower value 0.889 | S. cerevisiae deletion strains, locus YMR205C, strain PFK2, stronger effect = lower value 0.785 | S. cerevisiae deletion strains, locus YMR223W, strain ubp8, stronger effect = lower value 0.888 | S. cerevisiae deletion strains, locus YNL071W, strain lat1, stronger effect = lower value 0.719 | S. cerevisiae deletion strains, locus YNL233W, strain BNI4, stronger effect = lower value 0.803 | S. cerevisiae deletion strains, locus YNL248C, strain rpa49, stronger effect = lower value 0.86 | S. cerevisiae deletion strains, locus YNL307C, strain MCK1, stronger effect = lower value 0.679 | S. cerevisiae deletion strains, locus YOR083W, strain WHI5, stronger effect = lower value 0.796 | S. cerevisiae deletion strains, locus YOR106W, strain vam3, stronger effect = lower value 0.837 | S. cerevisiae deletion strains, locus YOR184W, strain ser1, stronger effect = lower value 0.523 | S. cerevisiae deletion strains, locus YOR270C, strain vph1, stronger effect = lower value 0.653 | S. cerevisiae deletion strains, locus YPL051W, strain arl3, stronger effect = lower value 0.89 | S. cerevisiae deletion strains, locus YPL078C, strain atp4, stronger effect = lower value 0.869
